Screen size: about 69,000 compounds; about 950 (1.4%) showed an effect of 50% or more. This is one part of a sample in which strong results are shown more often than they occur.

The test system of this experiment is Mycobacterium tuberculosis. Kind of experiment: Cornell M. t heat shock assay. Also: in the data most compounds retested in dose-response had high values. In kind it is functional, organism-based. More on the design: dose or concentration left out as unconfirmed.
On to `O=C(O)C(F)(F)F.c1cnc(N2CCO[C@H]3CN(CC4CCC4)C[C@H]32)cn1`, for which the “Percent Effect” value was 6.326%.

Turning to `CNC(=O)[C@H]1C[C@@H]2CCN(c3nnc(C)s3)C[C@@H]2O1.O=C(O)C(F)(F)F`, the “Percent Effect” value is listed as 0.7881%.

For the compound `Clc1ccc(C2(CNC3=NCCN3)CCCCC2)cc1.I`, the “Percent Effect” value is 77.48%.

With `Cc1nc(CNC2CCCN(c3cccnn3)C2)no1` (stereo unspecified), the “Percent Effect” value is recorded as -18.97%.

Take `COC1CN(C(=O)OCC(C)C)CCC(=O)N(C)c2ccccc21` (stereo unspecified): the “Percent Effect” value is reported as 53.04%.

For the compound `COc1ccc(C(C)N(C)Cc2c(C3CC3)[nH]c3ncccc23)cc1.Cl` (stereo unspecified), the “Percent Effect” value was -15.93%.

As for `CS(=O)(=O)N[C@@H]1CN(C(=O)c2cc3ccccc3s2)C[C@H]1O`, the “Percent Effect” value came out at 101.8%.

For the compound `Cc1cc(C)n(CC2CCCN2C(=O)c2cccnc2N(C)C)n1` (stereo unspecified), the “Percent Effect” value is -10.54%.

Turning to `Cc1cccc(CN2CCC3(CC2)CN(c2cnn(C)c2)C(=O)CO3)n1.O=C(O)C(F)(F)F`, the “Percent Effect” value is on record as -22.92%.

Take `CCC(CN1CCCC1)n1cncc1-c1cnn(-c2ccccc2)c1.Cl` (stereo unspecified): the “Percent Effect” value is on record as -7.106%.

Turning to `Cc1ccc(CN2CCC3(CC2)C(c2ccccc2)CC(=O)N3C)o1.O=C(O)C(F)(F)F` (stereo unspecified), the “Percent Effect” value was found to be 26.84%.

For `CC(C)c1cc(NCC(C)N2CCCC2)n2nccc2n1` (stereo unspecified), the “Percent Effect” value worked out at 19.07%.

On to `Fc1cnc(N2CCCn3cnc(COc4cccnc4)c3C2)nc1.O=C(O)C(F)(F)F`, for which the “Percent Effect” value is recorded as 9.371%.

Regarding `Cc1cc(NC(C)c2csc(C)n2)n2nc(C)c(C)c2n1` (stereo unspecified), the “Percent Effect” value is 26.88%.

For `CC(C)(C)c1cc(NC(=O)CN2CCCC2Cn2cccn2)on1` (stereo unspecified), the “Percent Effect” value was found to be 77.39%.

`Cn1ccnc1CN(Cc1ccccn1)Cc1ccccc1Cl.O=C(O)CC(O)(CC(=O)O)C(=O)O`: the “Percent Effect” value was 102.4%.

As to `c1ccc(-c2nc3c(c(NCCn4cccc4)n2)CCNCC3)nc1`, the “Percent Effect” value was -4.2%.

Turning to `CCc1cc(NCCNC(=O)c2cccnc2)n2nc(C)c(C)c2n1`, the “Percent Effect” value is recorded as -20.84%.

With `CCc1[nH]c2c(CNc3cncc(C(=O)OC)n3)cc(C)cc2c1C`, the “Percent Effect” value is 0.7071%.

As for `CN1C(=O)CCC12CCCN(C(=O)c1ccncc1F)C2.O=C(O)C(F)(F)F` (stereo unspecified), the “Percent Effect” value is on record as 38.17%.

On to `CCCc1noc(CN2CCCC2c2ccsc2)n1` (stereo unspecified), for which the “Percent Effect” value turned out to be 4.131%.

For the compound `c1cnn(CC2CCCCN2c2ncnc3ccsc23)c1` (stereo unspecified), the “Percent Effect” value was -40.74%.

With `O=S(=O)(NCCCN1CCCC1)c1cc(F)cc(F)c1`, the “Percent Effect” value is given as -10.46%.

On to `COc1ccc(NC(=O)C2OC(c3cccs3)=NN2C(C)=O)cc1` (stereo unspecified), for which the “Percent Effect” value is reported as 19.1%.

Regarding `O=C(O)C(F)(F)F.O=C(O)C(F)(F)F.c1cncc(N2CCCC3(CN(Cc4cccs4)CCO3)C2)c1` (stereo unspecified), the “Percent Effect” value is recorded as -18.25%.

Regarding `CN(Cc1c(F)cccc1Cl)C(=O)Cn1cnc(C#N)n1`, the “Percent Effect” value came to -1.386%.

Regarding `COc1cccc(CN2CCCC2c2c(C)nn(C)c2C)c1` (stereo unspecified), the “Percent Effect” value came to 27.85%.

Regarding `COCC1CN(C(=O)Cc2cccs2)Cc2nnn(CC3CC3)c21` (stereo unspecified), the “Percent Effect” value is recorded as -31.31%.

On to `O=C(O)Cn1ccc(=O)c2cc(F)ccc21`, for which the “Percent Effect” value worked out at 12.91%.

On to `Cl.O=C(C1CCCCC1)N1C[C@H]2CNC[C@H]2C1`, for which the “Percent Effect” value is -3.289%.

As for `CN(Cc1noc(C2CC2)n1)C1CCN(CCc2cnn(C)c2)C1` (stereo unspecified), the “Percent Effect” value amounted to -5.5%.

As for `CC(NCCN1CCC(N(C)C)CC1)c1ccc(F)cc1N(C)C` (stereo unspecified), the “Percent Effect” value stood at -14.59%.

With `COc1c(CNC2CCSc3ccc(F)cc32)c(C)nn1C.Cl` (stereo unspecified), the “Percent Effect” value was 15.14%.

Consider `Cc1cc(N2CCC(CO)(CC3CCCCO3)CC2)nc2ccccc12` (stereo unspecified), for which the “Percent Effect” value is on record as 3.069%.

As to `CCN1CC2(CC1=O)CN(Cc1ccsc1)CCN(C(=O)C(C)C)C2.O=C(O)C(F)(F)F` (stereo unspecified), the “Percent Effect” value is given as -8.211%.

Turning to `O=C(NCc1ccccn1)[C@@H]1CCO[C@@H]2CCN(Cc3ccoc3)C[C@H]21.O=C(O)C(F)(F)F.O=C(O)C(F)(F)F`, the “Percent Effect” value is 8.703%.

On to `Cc1cnc(NC(=O)c2cccc(CN(C)Cc3ncccc3C)c2)s1`, for which the “Percent Effect” value came out at 62.95%.

For `O=C(O)C(F)(F)F.O=C(O)C(F)(F)F.O=C(c1cccnc1)N1CCC2(CC1)COC(COc1ccccn1)C2` (stereo unspecified), the “Percent Effect” value is reported as -16.52%.

Take `c1ccc2nc(CN3CCCC3c3noc(C4CC4)n3)ccc2c1` (stereo unspecified): the “Percent Effect” value is recorded as 108.9%.

For `OCC1CCCN1c1cc(N2CCN(c3ccccn3)CC2)ncn1` (stereo unspecified), the “Percent Effect” value is given as 0.3449%.

For `COc1cc(C)sc1C(=O)NCCC(=O)N(C)c1ccccc1`, the “Percent Effect” value was 0.1249%.

With `CC(C)(C)c1nc(CN2CCc3onc(-c4cccc(F)c4)c3C2)no1`, the “Percent Effect” value is on record as 31.99%.

Regarding `CC(C)N1CCO[C@H]2CN(C(=O)c3ccsc3)C[C@H]21.O=C(O)C(F)(F)F`, the “Percent Effect” value is reported as -22.87%.

On to `O=C(CN1CCc2sccc2C1)Nc1ccnc2ccnn12`, for which the “Percent Effect” value is 101.6%.

With `Cn1cc(CNC2CCCOc3c(Cl)cccc32)cn1` (stereo unspecified), the “Percent Effect” value is 12.93%.

For `Cc1nc(C2CCN(Cc3ncc[nH]3)CC2)no1.O=CO`, the “Percent Effect” value is -19.83%.

For the compound `Cc1nc(C2(O)CCCNCC2)sc1CCOc1ccc(F)cc1.Cl` (stereo unspecified), the “Percent Effect” value is given as -29.66%.

As to `CCc1cc(NCCCNS(C)(=O)=O)nc(-c2ccncc2)n1`, the “Percent Effect” value was -1.348%.

Regarding `O=C(O)C(F)(F)F.O=C1Nc2ccccc2C12CCN(Cc1cccs1)CC2`, the “Percent Effect” value is -5.404%.

For `Fc1cccc(Nc2nc(N3CCCC3)nc3c2CNCC3)c1`, the “Percent Effect” value turned out to be 102.4%.

As for `COCCC(=O)Nc1nccn1Cc1ccc(Br)cc1`, the “Percent Effect” value amounted to 102.5%.

Take `CC(=O)N1Cc2ccnn2CC(C(=O)NCc2cccnc2)C1.O=C(O)C(F)(F)F` (stereo unspecified): the “Percent Effect” value is 37.04%.

For `Cc1nc(COC[C@H]2CCC[C@@]23CN(C(C)C)CCO3)cs1.O=C(O)C(F)(F)F`, the “Percent Effect” value is given as -25.66%.

Regarding `Cc1ccc(CCNc2nc(-c3ccncc3)nc3c2CCNCC3)o1`, the “Percent Effect” value was 6.799%.

As to `COCCN1CCN(CCCS(C)(=O)=O)CC1C` (stereo unspecified), the “Percent Effect” value is -16.37%.

Turning to `CN(C)c1ncnc2c1CCN(CC1CCOC1)CC2.O=C(O)C(F)(F)F` (stereo unspecified), the “Percent Effect” value worked out at -1.073%.

As for `CC1CCN(C(=O)[C@H]2CC[C@@H]3[C@@H](CCN3Cc3nccs3)O2)CC1.O=C(O)C(F)(F)F`, the “Percent Effect” value is on record as -10.06%.

On to `COC(=O)N1CCC(Nc2cccc(F)c2C(C)=O)CC1`, for which the “Percent Effect” value is 5.265%.

On to `CC(=O)NCc1noc2c1CN(Cc1cccs1)CC2`, for which the “Percent Effect” value was 18.13%.

On to `c1csc(N2CCCN(Cc3noc(C4CC4)n3)CC2)n1`, for which the “Percent Effect” value was -6.96%.

As to `CC(C)c1cc(C(=O)NC2CCN(CC(N)=O)CC2)nn1C(C)(C)C`, the “Percent Effect” value is listed as 17.37%.

On to `Cc1c[nH]c(C2CCCN(Cc3ccccc3C(=O)O)C2)n1.O=CO` (stereo unspecified), for which the “Percent Effect” value is recorded as -20.14%.

Take `Cc1ccc(CN2CC[C@H]3NC(=O)CC[C@@H]32)o1.O=C(O)C(F)(F)F`: the “Percent Effect” value was -7.125%.

On to `CC(NC(=O)Nc1nccs1)C(=O)NC1CCCC1` (stereo unspecified), for which the “Percent Effect” value is 1.171%.

As to `CC(C)N1CCC(CNCc2c[nH]nc2C(C)(C)C)C1` (stereo unspecified), the “Percent Effect” value stood at 82.49%.

Regarding `FC1(F)CCN(Cc2ccncc2)CC12CCN(c1cccnc1)C2.O=C(O)C(F)(F)F.O=C(O)C(F)(F)F.O=C(O)C(F)(F)F` (stereo unspecified), the “Percent Effect” value is -5.593%.

On to `CCc1ccc(CN2CCC3(CC2)CC(N2CCN(C)CC2)CO3)cc1.O=C(O)C(F)(F)F` (stereo unspecified), for which the “Percent Effect” value is 2.884%.

In the case of `O=C([C@H]1C[C@@H]2CN(c3ncc(F)cn3)C[C@H]1O2)N1CCOCC1`, the “Percent Effect” value was found to be 19.91%.

On to `COc1c(CNCc2ccc(C(=O)N3CCCC3)cc2)c(C)nn1C.Cl`, for which the “Percent Effect” value is reported as -14.26%.

Take `CC1c2ncc(CNC(=O)C3CC3)n2CCN1Cc1cccnc1.O=C(O)C(F)(F)F.O=C(O)C(F)(F)F` (stereo unspecified): the “Percent Effect” value is -10.62%.

As for `CCOC(=O)CSc1nnc([C@@H](N)CC(C)C)o1.Cl`, the “Percent Effect” value is -13.08%.

Consider `CCn1nc(C)c2nc(C)nc(NCCc3ccc(C)cc3)c21`, for which the “Percent Effect” value is 69.41%.

`Cc1ccc(-c2nc(CNCCn3cccn3)cs2)o1`: the “Percent Effect” value is given as 26.99%.

As for `CCN(C)c1ncnc2c1CCN(Cc1csc(C)n1)CC2.O=C(O)C(F)(F)F.O=C(O)C(F)(F)F`, the “Percent Effect” value is reported as 2.134%.

As for `O=C(Cn1cccc2cc(-c3ccc(F)cc3)nc1-2)N1CCC(O)CC1`, the “Percent Effect” value was -13.39%.

For `Cc1cnc(CN(C)C2CCN(Cc3nc4ccccc4n3C)C2)o1` (stereo unspecified), the “Percent Effect” value is on record as 96.91%.

As to `Cn1cc(-c2ncnc3c2CCN(CC2CCOC2)CC3)cn1.O=C(O)C(F)(F)F` (stereo unspecified), the “Percent Effect” value is 17.32%.

On to `CCCc1cc(=O)n(CC(=O)NCCOC)c(-n2nc(C)cc2C)n1`, for which the “Percent Effect” value came to 103.9%.

Consider `Cc1ccc(CN(Cc2ncc[nH]2)C2CC(C)(C)NC(C)(C)C2)o1.O=C(O)CC(O)(CC(=O)O)C(=O)O`, for which the “Percent Effect” value amounted to 28.54%.

For the compound `O=C(O)C(F)(F)F.O=C1C[C@H]2[C@H](CCN2Cc2ccccn2)N1CC1CC1`, the “Percent Effect” value is recorded as -8.238%.

Turning to `CC(C)Oc1cccc(CN2CCC(C(C)N3CCOCC3)CC2)c1` (stereo unspecified), the “Percent Effect” value is given as 91.46%.

Consider `Cc1cnn(CC(C)NCc2csc(-c3cnn(C)c3)n2)c1` (stereo unspecified), for which the “Percent Effect” value is given as -23.56%.

Turning to `O=S(=O)(NCCNc1ccc(-n2cccn2)nn1)c1ccccc1`, the “Percent Effect” value came to 101.1%.

Regarding `Cc1cc(N(C)Cc2c(C)noc2C)n2nc(C)c(C)c2n1`, the “Percent Effect” value is given as -31.35%.

`O=C(Cc1ccccn1)N1CCN2C[C@H](Oc3cncnc3)C[C@H]2C1.O=C(O)C(F)(F)F.O=C(O)C(F)(F)F`: the “Percent Effect” value is 3.514%.

In the case of `Cl.Fc1cccc(CN2CCC(c3cc4ncccc4cn3)CC2)c1F`, the “Percent Effect” value came out at 102.4%.

In the case of `CC(=O)N1CCC2(CCCN2Cc2cnn(C)c2)CC1.O=C(O)C(F)(F)F`, the “Percent Effect” value is on record as -13.44%.

With `CN(Cc1cccc2cccnc12)C1CCS(=O)(=O)C1.O=C(O)CC(O)(CC(=O)O)C(=O)O` (stereo unspecified), the “Percent Effect” value came to -10.77%.

Turning to `Cc1nnc(CN(C)C2CCN(Cc3nc4ccccc4n3C)C2)o1` (stereo unspecified), the “Percent Effect” value was determined as 28.12%.

`Cl.NCc1ccc(Oc2ccc(F)c(F)c2)cc1C(F)(F)F`: the “Percent Effect” value is given as 1.199%.

On to `CN1CCCCC1c1ncc2c(n1)CCN(Cc1ccc(Cl)c(F)c1)C2` (stereo unspecified), for which the “Percent Effect” value is given as 103.7%.

Values taken from ChEMBL document CHEMBL3988442, “University of Dundee, Small-Polar-MMV Screening Library” (2021).
